Source: PubChem BioAssay (NCATS)
The other results are listed elsewhere or left out. Results filed as inconclusive are left out. The source made the active and inactive calls. Calls come from the whole dose curve; as a rule, active = well fitted inhibition curve with a large enough effect; inconclusive = small, poorly fitted or top-dose-only effect; inactive = flat fitted curve, though single readings scatter.

Target: Fructose-bisphosphate aldolase A (Oryctolagus cuniculus) (UniProt P00883)
Assay: qHTS Assay for Inhibitors of Fructose-1,6-bisphosphate Aldolase from Giardia Lamblia: Rabbit FBPA Selectivity (AID 2794); note: nearly all actives have a fitted effect of over 60% in size
Conditions: Rabbit muscle FBPA enzyme inhibition, selectivity counter-screen; series mostly up to 57.5 µM
From the text: NIH Chemical Genomics Center [NCGC]
NIH Molecular Libraries Probe Production centers Network [MLPCN]
Assay Provider: Osnat Herzberg, University of Maryland
The objective of this project is to obtain compounds that inhibit Giardia lamblia growth. G. lamblia is a human pathogen which afflicts impoverished nations; it is the most common cause of outbreaks of diarrhea in the United States. During the course of our study of potential drug targets in Giardia, we have identified the Class II (Zn2+ functions in electrophilic catalysis) fructose-1,6-bisphosphate aldolase (FBPA) as an excellent candidate for drug targeting. FBPA is a key glycolytic pathway enzyme, essential for G. lamblia survival. The human FBPA belongs to the Class I aldolases, which have a different substrate binding site structure and a radically different catalytic mechanism (employing a lysine-Schiff base intermediate). Therefore, affinity-based or mechanism-based inhibitors of the Giardia FBPA are expected not to interfere with the catalytic function of the human FBPA.
A glyceraldehyde-3-phosphate dehydrogenase/triose phosphate isomerase/NAD/arsenate coupled assay was adapted to the 1536-well HTP format for use in the primary screen. This was done by coupling it to a diaphorase/resazurin/resorufin reaction that can be monitored by fluorescence (excitation, 544 nm; emission, 590 nm). Compounds identified in this screen will be further evaluated by coupling the glycerol-3-phosphate/triose phosphate isomerase/NADH assay to a phenazine methosulfate/tetranitroblue tetrazolium color reaction. False positives due to the dehydrogenases and diaphorase inhibition will be eliminated, and selectivity assay will triage inhibitors of mammalian triose phosphate isomerase and the Class I FBPA. G. lamblia FBPA inhibitors identified by the in vitro analyses will be examined for growth inhibition of Giardia trophozoites, and for cytotoxicity in human cells.
This assay addresses whether hits in the primary screen are selective for […] FBPA, by using rabbit FBPA enzyme in the protocol.
Step,Parameter,Value,Description
1,Coupling enzyme reagent,2 uL,glyceraldehyde-3-phosphate
2,Compound,23 nL,3.68 nM-57.5 uM final concentration
3,Time,10 min,RT Incubation
4,Substrate/detection Reagent,2 uL,Substrate + enzyme coupling system + AmpLite Red kit
5,Time,20 min,RT Incubation
6,Detector,525 nm/598 nm (Fluorescence),ViewLux Fluorescence Read (Read 1)
1,Medium-binding black solid-bottom Kalypsys plates. FRD or Kalypsys dispenser.
2,Compound Library (10 mM ,1:5 dilution). Pin-transferred for a [final] range of 3.68 nM-57.5 uM.
4,FRD or Kalypsys dispenser, 2 uL of reaction mixture. Bottle kept at 4C and covered in foil to protect from light.
6,ViewLux Protocol 1194; Excitation filter wheel A (525/20 Pol; BODIPY TMR FP), Emission filter wheel B (598/25 S; BODIPY TMR FP S).
Keywords: Fructose-bisphosphate aldolase, FBPA , Giardia lamblia , Giardia, HTS, Inhibitors

Sequence of Fructose-bisphosphate aldolase A (Oryctolagus cuniculus) (P00883 whole entry, looked up): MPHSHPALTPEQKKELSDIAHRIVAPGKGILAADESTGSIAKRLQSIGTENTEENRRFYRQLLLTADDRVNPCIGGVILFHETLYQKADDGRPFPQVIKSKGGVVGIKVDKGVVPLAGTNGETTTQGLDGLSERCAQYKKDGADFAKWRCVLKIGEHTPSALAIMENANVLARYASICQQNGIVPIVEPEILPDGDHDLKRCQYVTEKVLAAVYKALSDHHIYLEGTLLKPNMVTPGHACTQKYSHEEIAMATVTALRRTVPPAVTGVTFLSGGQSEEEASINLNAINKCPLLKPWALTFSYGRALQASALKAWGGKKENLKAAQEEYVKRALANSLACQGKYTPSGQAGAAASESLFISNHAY

| SMILES | outcome |
| --- | --- |
| COCCN(C(=S)Nc1ccccc1OC)C1CCN(C(C)C)CC1 | inactive |
| C/C(=N\NC(N)=S)c1cccnc1 | inactive |
| C=CCc1cc(C)ccc1OCCCn1ccnc1 | inactive |
| Cc1cccc(-c2nnc(SCC(=O)O)n2Cc2ccccc2)c1 | inactive |
| CN(C)CCOc1ccc(Cl)cc1C(C)(C)C | inactive |
| Cc1csc(NC(=O)CN2CCCCCC2)n1 | inactive |
| O=C(N/N=C/c1ccccn1)c1cccnc1 | inactive |
| CSc1n[nH]c(=S)n1N | inactive |
| O=C1CCCN1CCCNC(=S)Nc1ccc(F)c(Cl)c1 | inactive |
| Cc1nc2ccc(NC(=S)N3CCC(C)CC3)cc2nc1C | inactive |
| COc1ccc(C(=O)NC(=S)N2CCCCC2c2cccnc2)cc1OC (stereo not given) | inactive |
| C=C(C)CNC(=S)N/N=C/c1ccccc1OCC(=O)O | inactive |
| COc1ccc(CN2CCN(Cc3ccc(OC)c(OC)c3OC)CC2)cc1 | inactive |
| O=C(Nc1ccccc1Cl)O/N=C(/c1ccccc1)c1ccccn1 | inactive |
| Oc1ccc2ccccc2c1N=Nc1nccs1 | inactive |
| COc1ccccc1CN1CCN(Cc2cc(OC)c(OC)cc2OC)CC1 | inactive |
| CNC(=S)N/N=C/c1ccc(N2CCOCC2)s1 | inactive |
| CCS(=O)(=O)c1cc([N+](=O)[O-])c(Sc2ccccc2N)s1 | inactive |
| O=[N+]([O-])c1cc([N+](=O)[O-])c2cccnc2c1O | inactive |
| COc1ccc(OC)c(Nc2nc(-c3ccc(O)c(O)c3)cs2)c1 | inactive |

| SMILES | outcome |
| --- | --- |
| Cc1cc(C)nc(N/N=C/c2ccc([N+](=O)[O-])o2)n1 | inactive |
| CN1CCCc2cc(C#N)c(=O)[nH]c21 | inactive |
| COc1cc(CN2CCN(Cc3ccc(C)cc3)CC2)c([N+](=O)[O-])cc1OC | inactive |
| Cc1ccc(S(=O)(=O)NNC(=S)NC(C)(C)C)cc1 | inactive |
| O=C(CSc1cccc[n+]1[O-])c1ccc(-c2ccccc2)cc1 | inactive |
| Oc1[nH]c2ccc(Br)cc2c1N=Nc1nn[nH]n1 | inactive |
| O=C(NC(=S)Nc1ncccn1)c1ccccc1Br | inactive |
| Cc1cccc(C)c1OCCN1CCOCC1 | inactive |
| Cc1cc(C)c2c(=O)[nH]c(SCC(=O)Nc3ccc(Br)cc3)nc2n1 | inactive |
| O=C(O)Cn1c(Cc2ccccc2)nc2ccccc21 | inactive |
| Cn1c(=O)[nH]c(=O)c2c1[nH]c(=S)n2Cc1ccccc1 | inactive |
| C=CCNC(=S)/N=c1/ccccn1Cc1ccccc1 | inactive |
| COC(=O)CC1=NN(c2nc(C)cc(C)n2)C(=O)C1 | inactive |
| COc1ccc(Cl)cc1C(=O)NNC(=O)c1nc2nc(C)cc(C)n2n1 | inactive |
| Cc1nnc(N/N=C/c2ccccn2)[nH]c1=O | inactive |
| O=C(Nc1nnc(-c2ccco2)o1)c1ccc(S(=O)(=O)N2CCOCC2)cc1 | inactive |
| O=c1nc(N/N=C/c2ccco2)cn[nH]1 | inactive |
| Clc1cccc(CN2COc3c(cc(Cl)c4cccnc34)C2)c1 | inactive |
| Cc1nnc(SCC2=C(C(=O)O)N3C(=O)C(NC(=O)Cn4nc(C)c(Cl)c4C)C3SC2)s1 (stereo not given) | inactive |
| Cc1ccc(OCCCCc2c(C)n[nH]c2C)cc1 | inactive |
